Source: PubChem BioAssay AID1259312 (Keith Lab, Institute of Cancer Science, University of …, 2017)
Where “and” joins values, the source holds several entries; their conditions need not be identical. Equal entries are not always repeated. The campaign covered roughly 4,500 compounds. About 200 (4.4%) were called active.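 Rule for the calls: active = cell survival measured by absorbance rises more than 2.5-fold over infected cells without compound; inactive = the rest.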 For the sample, actives were picked, then their nearest neighbours and some compounds at random. Some structures have more than one record in an assay (separate samples or runs), and their calls can disagree.

Test: survival after telomere uncapping, modulators, primary screen, cell-based (AID 1259312);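 note: virus expresses mutant telomerase RNA that uncaps telomeres and kills cells; compound added 2 days after infection so exposure lasts 3 days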
Details: HCT116 + Ad-hTR-mut, MTT, 5 d; at 10 µM, stronger effect = higher value

Row | Structure (SMILES) | fold change
1 | CC1Oc2ccc(S(=O)(=O)NCC3CCCO3)cc2NC1=O (stereo not given) | -1.21 (inactive)
2 | Cc1c(C(C)C)c(=O)n(-c2ccc(S(=O)(=O)NC3CC3)cc2)n1C | -2.25 (inactive)
3 | O=C1CN(C(=O)CSC2CCS(=O)(=O)C2)c2ccccc2N1 (stereo not given) | -1.24 (inactive)
4 | CSC(=Nc1ccc(C)c(C)c1)NC#N | 3.26 (active)
5 | CCCCNC(=O)C(=O)NCCCn1ccnc1 | -3.64 (inactive)
6 | CN=C1S/C(=C/c2ccc(C)o2)C(=O)N1C | -1.34 (inactive)
7 | O=C(C1=C(O)C(=O)N(CCN2CCOCC2)C1c1ccco1)c1ccco1 (stereo not given) | -1.73 (inactive)
8 | O=[N+]([O-])c1ccc(O)c(N=Cc2cc(Br)cc([N+](=O)[O-])c2O)c1 | inactive
9 | Clc1ccc(N=Cc2cccc3ccccc23)nc1 | 1.13 (inactive)
10 | O=c1[nH]c2nonc2[nH]c1=O | inactive
11 | Cc1ccc(C)n1-c1ccc(NC2CCCC2)c([N+](=O)[O-])c1 | -1.34 (inactive)
12 | c1csc(CNc2ccc(NCc3cccs3)cc2)c1 | 1.24 (inactive)
13 | NC(=O)NC(CCCN=C(N)N)C(=O)O (stereo not given) | -1.65 (inactive)
14 | Cc1cc2ccc(=O)oc2cc1OC[C@@H](O)C(C)(C)O | -1.35 (inactive)
15 | Nc1n[nH]c(-c2cccnc2)n1 | 2.61 (active)
16 | OC[C@@H]1O[C@H](O[C@H]2O[C@H](CO[C@H]3O[C@H](CO)[C@H](O)[C@H](O)[C@H]3O)[C@@H](O)[C@H](O)[C@H]2O)[C@H](O)[C@H]1O | 2.81 (active)
17 | CC1=NN(c2ccccc2)C(=O)/C1=C\c1cn(-c2ccccc2)nc1C12CC3CC(CC(C3)C1)C2 | -2.06 (inactive)
18 | O=[N+]([O-])c1ccc(N2CCN(S(=O)(=O)c3cc(Cl)ccc3Cl)CC2)cc1 | 5.36 (active)
19 | Nc1ncnc2c1ncn2[C@H]1C[C@H](O)[C@@H](COP(=O)(O)O)O1 | -1.8 (inactive)
20 | Cc1cc(C)c(CSc2nc(C)cc(=O)[nH]2)c(C)c1 | inactive
21 | OC[C@H]1O[C@@H](OC[C@H]2O[C@@H](O)[C@H](O)[C@@H](O)[C@@H]2O)[C@H](O)[C@@H](O)[C@@H]1O | -1.38 (inactive)
22 | CS(=O)(=O)N1CCc2ccccc21 | 1.49 (inactive)
23 | O=C(COc1cccc2ccccc12)N1CCc2ccccc21 | -1.51 (inactive)
24 | Cc1ccc(C2C(C#N)=C(N)OC3=C2C(=O)CCC3)o1 (stereo not given) | -2.21 (inactive)
25 | Cc1cc(Cl)c2ccccc2n1 | -1.67 (inactive)

Row | Structure (SMILES) | fold change
26 | CC12CC3CC(C)(C1)CC(CC(=O)N1CCN(S(C)(=O)=O)CC1)(C3)C2 | 1.25 (inactive)
27 | CC(C)(C)Sc1c(Br)cccc1Br | -2.29 (inactive)
28 | Cc1ccc(C)n1-c1sc2c(c1C(=O)O)CCCC2 | -1.1 (inactive)
29 | COC(=O)/C(C#N)=C/c1cc(C)sc1C | 1.01 (inactive)
30 | COc1ccc(S(=O)(=O)NC2CCCCCC2)cc1 | 3.33 (active)
31 | COC(=O)/C(C#N)=C\c1ccc(C)o1 | -2.41 (inactive)
32 | Oc1ccc(Br)cc1C=Nc1cc(Cl)cc(Cl)c1 | inactive
33 | CC12CC3CC(C)(C1)CC(CC(=O)NCC14CC5CC(CC(C5)C1)C4)(C3)C2 | 3.05 (active)
34 | O=S(=O)(Nc1cc(Cl)cc(Cl)c1)c1cccs1 | -1.41 (inactive)
35 | Cn1nccc1C(=O)O | 3.48 (active)
36 | O=S(=O)(NCCCl)c1ccccc1 | -1.04 (inactive)
37 | CCOC(=O)C1=C(C)NC2=C(C(=O)CCC2)C1c1ccc(CC)s1 (stereo not given) | -1.61 (inactive)
38 | CC(=O)OC1CCC2(C)C(=CCC3C2CCC2(C)C(C(C)O)CCC32)C1 (stereo not given) | 3.23 (active)
39 | O=[N+]([O-])c1ccc(Cl)c(N2CCCC2)c1 | 2.03 (inactive)
40 | COC(=O)C1=C(CSCc2ccco2)NC(=O)NC1c1ccc(C)cc1C (stereo not given) | -1.35 (inactive)
41 | N#CC1=C(N)OC2=C(C(=O)CCC2)C1c1ccc2c(c1)OCO2 (stereo not given) | 1.15 (inactive)
42 | CCOc1ccc2c(c1)-c1c(sn(-c3ccc(OC)cc3)c1=S)C(C)(C)N2 | -1.06 (inactive)
43 | O=S(=O)(Oc1ccc(N=Cc2cccs2)cc1)c1ccc(Cl)cc1 | 2.24 (inactive)
44 | O=C(Nc1ccccc1)Nc1ccc2c(c1)OCCO2 | -1.3 (inactive)
45 | CCC1CCCCN1S(=O)(=O)c1ccc(Cl)cc1 (stereo not given) | -1.26 (inactive)
46 | O=C(O)CCCc1c[nH]c2ccccc12 | 3.42 (active) and -1.18 (inactive)
47 | CN1CC=C2[C@H](C1)[C@@H](c1ccccc1F)C(C#N)=C(N)C2(C#N)C#N | 1.08 (inactive)
48 | CC(C)N1CC=C2C(C#N)=C(N)C(C#N)(C#N)C(c3ccc(F)cc3)[C@H]2C1 (stereo not given in full) | 3.68 (active)
49 | C=CCNC(=O)c1nn(C)c(=O)c2ccccc12 | -1.08 (inactive)
50 | CN(C)c1ccc(N2CC(=O)SC2=NC#N)cc1 | -2.16 (inactive)
